# Source: PubChem BioAssay (Tox21)
# Values without a mark were called inactive. Results filed as inconclusive are left out. A call without a number means that no potency is given here. Activity calls are given as the source filed them. Unless noted, the call rests on the fitted dose curve; in most records, active means well fitted curve in the direction sought with a large enough effect in the repeat runs; inconclusive means weak or mixed curves; inactive means no such curve, though single readings can be large; an effect the other way counts as inactive or inconclusive.
# How the values were obtained:
# [1] = qHTS assay to identify small molecule antagonists of the retinoid acid receptor (RAR) signaling pathway - cell viability counter screen (AID 1159551); further: nearly all actives have a fitted effect of over 35% in size
# How it was run: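 Retinol-stimulated (1 uM final) C3RL4 cells, compound 6 h, 37 C; readout CellTiter-Glo luminescence (ATP) after 30 min RT incubation.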
# [2] = qHTS assay to identify small molecule antagonists of the retinoic acid receptor (RAR) signaling pathway (AID 1159552; further: nearly all actives have a fitted effect of over 50% in size)
# How it was run: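 Readout: luciferase luminescence, 30 min post-reagent at RT. Setup: C3RL4 RARE reporter cells, compounds plus retinol 1 uM final, 6 hr incubation at 37 C and 5% CO2.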
# [3] = qHTS assay to identify small molecule agonists of the retinoic acid receptor (RAR) signaling pathway (AID 1159553); further: potency means the concentration at half of the fitted maximal effect
# How it was run: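 Reporter readout comes from luciferase under RARE control in C3RL4 cells; compound exposure lasts 6 hr at 37 C in 5% CO2, and luminescence is recorded following a 30 min room-temperature incubation with reagent.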
# [4] = qHTS assay to identify small molecule antagonists of the estrogen related receptor (ERR) signaling pathway from Tox21 library - cell viability counter screen (AID 1224834); further: nearly all actives have a fitted effect of over 30% in size
# How it was run: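 After 17.5 h of compound exposure at 37 C, ERR cells are incubated with CellTiter-Fluor for 30 min and fluorescence intensity serves as the viability measure.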
# [5] = target: Luciferin 4-monooxygenase (Photinus pyralis) (UniProt P08659); assay: qHTS assay to identify small molecule inhibitors of firefly luciferase (AID 1224835); further: nearly all actives have a fitted effect of over 25% in size; further: potency means the concentration at half of the fitted maximal effect
# Sequence of Luciferin 4-monooxygenase (Photinus pyralis) (P08659 whole entry, looked up): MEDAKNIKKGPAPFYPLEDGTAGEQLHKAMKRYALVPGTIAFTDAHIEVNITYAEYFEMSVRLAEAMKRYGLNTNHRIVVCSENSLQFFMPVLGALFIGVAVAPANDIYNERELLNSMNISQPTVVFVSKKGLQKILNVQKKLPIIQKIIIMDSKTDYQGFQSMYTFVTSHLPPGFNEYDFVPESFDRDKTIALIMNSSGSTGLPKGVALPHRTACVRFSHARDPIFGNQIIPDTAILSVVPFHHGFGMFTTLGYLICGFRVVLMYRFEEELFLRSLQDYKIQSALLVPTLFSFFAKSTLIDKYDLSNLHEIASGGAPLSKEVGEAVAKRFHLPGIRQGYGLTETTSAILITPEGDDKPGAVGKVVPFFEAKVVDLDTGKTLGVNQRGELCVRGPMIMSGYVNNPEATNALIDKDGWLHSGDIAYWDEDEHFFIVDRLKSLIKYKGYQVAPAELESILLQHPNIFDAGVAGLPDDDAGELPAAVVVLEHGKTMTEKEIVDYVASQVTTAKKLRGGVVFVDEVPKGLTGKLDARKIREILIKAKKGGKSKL
# How it was run: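 Biochemical qHTS: compounds run as interplate titrations against purified firefly enzyme, with D-luciferin and ATP each at its KM concentration. Light output recorded by CCD imaging.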
# [6] = qHTS assay to identify small molecule agonists of the constitutive androstane receptor (CAR) signaling pathway - cell viability counter screen (AID 1224836); further: nearly all actives have a fitted effect of over 45% in size
# How it was run: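 Compound titrations (15 concentrations) went onto HepG2-CYP2B6-hCAR cells 4 h after seeding, alongside PK11195 at a final 0.75 uM; a 23 h, 37 C/5% CO2 incubation preceded CellTiter-Fluor viability measurement.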
# [7] = qHTS assay to identify small molecule antagonists of the constitutive androstane receptor (CAR) signaling pathway - cell viability counter screen (AID 1224837); further: nearly all actives have a fitted effect of over 45% in size
# How it was run: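 Counter screen run in HepG2-CYP2B6-hCAR cells: 4 hr settle, compound titration (15 concentrations) with 50 nM CITCO, 23 hr at 37 C/5% CO2, CellTiter-Fluor fluorescence.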
# [8] = target: Nuclear receptor subfamily 1 group I member 3 (Homo sapiens) (UniProt Q14994); assay: qHTS assay to identify small molecule antagonists of the constitutive androstane receptor (CAR) signaling pathway (AID 1224838);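 further: HepG2 cells stably expressing hCAR with CYP2B6 luciferase reporter stimulated by CITCO; nearly all actives have a fitted effect of over 40% in size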
# Sequence of Nuclear receptor subfamily 1 group I member 3 (Homo sapiens) (Q14994 whole entry, looked up): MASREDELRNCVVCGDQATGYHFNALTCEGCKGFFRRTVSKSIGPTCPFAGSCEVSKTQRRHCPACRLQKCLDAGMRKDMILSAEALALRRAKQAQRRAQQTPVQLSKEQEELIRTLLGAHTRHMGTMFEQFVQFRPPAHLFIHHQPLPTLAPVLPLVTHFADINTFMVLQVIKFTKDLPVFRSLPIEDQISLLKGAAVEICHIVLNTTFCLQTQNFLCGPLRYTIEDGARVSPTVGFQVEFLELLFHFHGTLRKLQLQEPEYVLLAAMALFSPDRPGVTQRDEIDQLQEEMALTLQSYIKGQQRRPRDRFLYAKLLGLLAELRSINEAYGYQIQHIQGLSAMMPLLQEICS
# How it was run: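 Cell line: HepG2 double-stable for hCAR and CYP2B6-2.2kb reporter. Agonist: CITCO, 50 nM final. Compounds: 15 concentrations, 24 h, 37 C. Detection: ONE-Glo luminescence.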
# [9] = target: Nuclear receptor subfamily 1 group I member 3 (Homo sapiens) (UniProt Q14994); assay: qHTS assay to identify small molecule agonists of the constitutive androstane receptor (CAR) signaling pathway (AID 1224839); further: nearly all actives have a fitted effect of over 15% in size; further: potency means the concentration at half of the fitted maximal effect;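 on activation: HepG2 cells stably carrying human CAR and a CYP2B6 luciferase reporter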
# How it was run: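 In this screen, CAR-driven CYP2B6 promoter activity is measured by luminescence in HepG2-CYP2B6-hCAR cells after 24 h with test compounds and 0.75 uM PK11195 (final concentration).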
# [10] = qHTS assay to identify small molecule antagonists of the estrogen related receptor signaling pathway with the pleiotropic PPARgamma coactivator (PGC) from Tox21 10K library - cell viability counter screen (AID 1224840; active means well fitted cell-killing curve with a large enough effect in the repeat runs, not every such curve was filed as active; further: nearly all actives have a fitted effect of over 40% in size)
# How it was run: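 Following seeding of 2,000 PGC/ERR cells/well and 6 hours' incubation, test compounds were delivered in DMSO. The plates then sat 17.5 hours at 37 C before a fluorogenic live-cell protease reagent (CellTiter-Fluor) was read after 30 min.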
# [11] = qHTS assay to identify small molecule antagonists of the estrogen related receptor signaling pathway with the pleiotropic PPARgamma coactivator (PGC) from Tox21 10K library (AID 1224841; call rule not given here; further: actives are mostly falling curves and most rising ones were filed inactive; nearly all actives have a fitted effect of over 50% in size)
# How it was run: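 qHTS antagonist format: PGC/ERR cells, 2k/well, compound in DMSO by pin transfer after 6 h attachment, 18 h treatment at 37 C, One-Glo luminescence read at 30 min.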
# [12] = qHTS assay to identify small molecule agonists of the estrogen related receptor signaling pathway with the pleiotropic PPARgamma coactivator (PGC) from Tox21 10K library (AID 1224842); further: nearly all actives have a fitted effect of over 15% in size
# How it was run: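 PGC/ERR reporter cell line, 2,000 cells per well, incubated 6 h at 37 C before 23 nL compound in DMSO was added. After 18 h at 37 C, One-Glo luminescence read following 30 min at room temperature.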
# [13] = qHTS assay to identify small molecule agonists of H2AX (AID 1224845; active means well fitted activation curve with a large enough effect in the signal ratio in the repeat runs, not every such curve was filed as active; the % refers to the signal ratio)
# How it was run: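 Wild-type CHO-K1 cells, plated overnight, exposed 3hr at 37C to 15 concentrations (0.76% DMSO final). Lysed, then HTRF anti-pH2AX (S139) cryptate and anti-H2AX-d2 antibodies, 24 hr room temperature; 665/620 nm emission read.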
# [14] = qHTS assay to identify small molecule agonists of the hypoxia (HIF-1) signaling pathway (AID 1224846; active means well fitted activation curve with a large enough effect in the signal ratio in the repeat runs, not every such curve was filed as active; the % refers to the signal ratio)
# How it was run: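 A low-serum medium (0.5% dialyzed FBS) holding 2,000 HRE-bla ME-180 cells per well is preincubated for 5 hrs, dosed with compounds by pintool, and kept a further 17 hrs at 37C, 5% CO2 before CCF4-AM FRET detection of beta-lactamase.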
# [15] = qHTS assay to identify small molecule agonists of H2AX - cell viability counter screen (AID 1224847; calls by dose curve; further: top concentration of the series differs between compounds; nearly all actives have a fitted effect of over 30% in size)
# How it was run: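 Read-out: CellTiter-Glo luminescence, 30 min RT. Cells: wild-type CHO-K1, 1000/well, 10% FBS, plated overnight at 37C. Treatment: 15 concentrations, 3 hr, 37C, 0.76% DMSO.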
# [16] = qHTS assay to identify small molecule antagonists of the estrogen related receptor (ERR) signaling pathway from Tox21 library (AID 1224848); further: nearly all actives have a fitted effect of over 50% in size
# How it was run: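 ERR reporter cell line (from NTP) seeded 2,000 cells/well, rested 6 h at 37 C/5% CO2, then pin-dosed with compounds in DMSO. After 18 h at 37 C, ONE-Glo added; luminescence read after 30 min at room temperature.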
# [17] = qHTS assay to identify small molecule agonists of the estrogen related receptor (ERR) signaling pathway from Tox21 library (AID 1224849; calls by dose curve; further: nearly all actives have a fitted effect of over 15% in size); details: ERR reporter cell line, ONE-Glo luciferase, 18 h; at 92.4 µM (top of the series) unless noted
# How it was run: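 Screening used an NTP-provided ERR luciferase cell line. Compounds in DMSO were added 6 h after seeding and left 18 h at 37 C before a 30 min ONE-Glo step and luminescence reading.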
# [18] = qHTS RealTime-Glo MT Cell Viability Assay in HepG2 cells - 24 hour (AID 1224867); further: nearly all actives have a fitted effect of over 50% in size
# How it was run: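 Real-time, nonlytic viability: 600 HepG2 cells/well mixed with NanoLuc enzyme plus prosubstrate; 5 h settle, compound (DMSO) added by pintool; luminescence monitored over 40 h at 37 C.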
# [19] = target: Thyrotropin receptor (Homo sapiens) (UniProt P16473); assay: qHTS assay to identify small molecule agonists of the thyroid stimulating hormone receptor (TSHR) signaling pathway (AID 1224843; calls by dose curve; further: nearly all actives have a fitted effect of over 45% in size)
# Sequence of Thyrotropin receptor (Homo sapiens) (P16473 whole entry, looked up): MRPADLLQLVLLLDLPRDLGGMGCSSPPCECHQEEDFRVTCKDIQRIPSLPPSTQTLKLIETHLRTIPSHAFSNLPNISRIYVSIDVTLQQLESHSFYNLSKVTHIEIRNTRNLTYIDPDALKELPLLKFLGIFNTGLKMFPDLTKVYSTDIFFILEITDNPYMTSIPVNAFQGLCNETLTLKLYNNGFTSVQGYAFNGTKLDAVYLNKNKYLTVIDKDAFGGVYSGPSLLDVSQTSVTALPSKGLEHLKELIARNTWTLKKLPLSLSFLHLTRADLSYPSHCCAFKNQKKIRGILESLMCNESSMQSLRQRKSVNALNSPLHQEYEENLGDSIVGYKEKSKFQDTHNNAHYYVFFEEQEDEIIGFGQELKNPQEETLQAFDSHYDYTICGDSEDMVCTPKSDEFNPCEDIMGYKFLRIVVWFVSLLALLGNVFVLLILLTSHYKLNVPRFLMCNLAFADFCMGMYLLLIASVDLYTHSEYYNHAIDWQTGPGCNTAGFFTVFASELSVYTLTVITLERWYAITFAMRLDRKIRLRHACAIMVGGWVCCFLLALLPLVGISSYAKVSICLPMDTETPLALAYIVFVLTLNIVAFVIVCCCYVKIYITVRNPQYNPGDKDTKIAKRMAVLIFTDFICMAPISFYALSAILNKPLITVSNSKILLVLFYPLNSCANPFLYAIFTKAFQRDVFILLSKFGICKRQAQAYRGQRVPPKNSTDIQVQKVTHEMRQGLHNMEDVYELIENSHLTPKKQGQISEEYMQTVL
# How it was run: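 TSHR-HEK293 cells in agonist mode, 30 min room-temperature step, then cAMP measured by competitive HTRF (cAMP-d2 with anti-cAMP cryptate) after 1 h at room temperature. Tested at 15 concentrations in triplicate.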
# [20] = qHTS assay to identify small molecule agonists of the hypoxia (HIF-1) signaling pathway - cell viability counter screen (AID 1224844; calls by dose curve; further: nearly all actives have a fitted effect of over 50% in size)
# How it was run: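 Cells (HRE-bla ME-180, 2,000 per well) sat 5 hrs at 37C, got compound for 17 hrs, were read for CCF4-AM FRET, and were finally lysed with CellTiter-Glo for a 30 min room-temperature luminescence read.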
Structure (SMILES),outcome [1],outcome [2],Potency [3],outcome [4],Potency [5],outcome [6],outcome [7],outcome [8],Potency [9],outcome [10],Potency [11],Potency [12],outcome [13],outcome [14],outcome [15],outcome [16],"activity change, positive = activation [17]",outcome [18],Potency [19],outcome [20]
NNC(=O)CCCCC(=O)NN,inactive,inactive,inactive,inactive,inactive,inactive,inactive,inactive,inactive,inactive,inactive,inactive,inactive,inactive,inactive,inactive,0.359%,inactive,,
CCCCS,inactive,inactive,inactive,inactive,inactive,inactive,inactive,inactive,inactive,inactive,,,inactive,inactive,inactive,,,inactive,inactive,inactive
CCCCCCCC(=O)N(C)C,inactive,inactive,inactive,inactive,inactive,inactive,inactive,inactive,inactive,inactive,inactive,inactive,inactive,inactive,inactive,inactive,2.8%,inactive,,
Cc1cc(C)c(N)c(Cl)c1,inactive,inactive,inactive,inactive,inactive,inactive,inactive,inactive,inactive,inactive,,,inactive,inactive,inactive,,,inactive,inactive,inactive
CC(=O)c1ccc2ccc3ccccc3c2c1,inactive,inactive,inactive,inactive,31.5 µM (active),inactive,inactive,inactive,60.8 µM (active),inactive,inactive,inactive,,inactive,,inactive,8.72%,inactive,inactive,
CC(C)(C)c1ccc(N)cc1,inactive,inactive,inactive,inactive,inactive,inactive,inactive,inactive,inactive,inactive,inactive,inactive,inactive,inactive,inactive,inactive,,inactive,,inactive
CCCCCCC(O)CO (centres undefined),inactive,inactive,inactive,inactive,inactive,inactive,inactive,inactive,inactive,inactive,,,inactive,,inactive,,,inactive,,inactive
Cc1nc2ccc(Cl)cc2[nH]1,inactive,inactive,inactive,inactive,inactive,inactive,inactive,inactive,,inactive,,,inactive,inactive,inactive,,,inactive,inactive,inactive
CCCCCCCCOCCC#N,inactive,inactive,inactive,inactive,inactive,inactive,inactive,,inactive,inactive,inactive,inactive,inactive,inactive,inactive,inactive,3%,inactive,inactive,inactive
CCNC(=O)C(C)OC(=O)Nc1ccccc1 (centres undefined),inactive,inactive,inactive,inactive,inactive,inactive,inactive,,inactive,inactive,,,inactive,inactive,inactive,,,inactive,inactive,inactive
Cc1ccc2ccccc2n1,inactive,inactive,inactive,inactive,inactive,inactive,inactive,inactive,inactive,inactive,,,inactive,inactive,inactive,,,inactive,inactive,
CCCCN(CCCC)CCCCCCN(CCCC)CCCC,inactive,inactive,inactive,inactive,inactive,inactive,inactive,inactive,inactive,inactive,,,inactive,inactive,inactive,,,inactive,inactive,
COC(=O)c1ccccc1Cl,inactive,inactive,inactive,inactive,inactive,inactive,inactive,inactive,inactive,inactive,,,inactive,inactive,inactive,,,inactive,,inactive
O=S(=O)(O)CC(O)CCl (centres undefined),inactive,inactive,inactive,inactive,inactive,inactive,inactive,inactive,inactive,inactive,,,inactive,inactive,inactive,,,inactive,,inactive
COc1cc(OC)cc(OC)c1,inactive,inactive,inactive,inactive,inactive,inactive,inactive,,inactive,inactive,,,inactive,inactive,inactive,,,inactive,,inactive
CC(C)(C)c1ccc(C(=O)CCCCl)cc1,inactive,inactive,5.96 µM (active),inactive,7.76 µM (active),inactive,inactive,,21.1 µM (active),inactive,,,inactive,inactive,inactive,,,inactive,inactive,inactive
CC(C)(C)NCC(O)COc1cccc2c1CCC(=O)N2 (centres undefined),inactive,inactive,inactive,inactive,inactive,inactive,inactive,,inactive,inactive,,,inactive,,inactive,,,inactive,inactive,inactive
